In the library only some 2.1% were active in any assay of this set; here they are far more common.
HDAC3 inh: human HDAC3 inhibition | 320,000 tested, 0.15% active | AID 2718 | inhibition, % at 8.3 µM | recombinant HDAC3, fluorogenic peptide/trypsin coupled, fluorescence | O15379; in the data active means inhibition above about 26%, passing the limit was not always enough
Target sequence (O15379 whole entry, looked up): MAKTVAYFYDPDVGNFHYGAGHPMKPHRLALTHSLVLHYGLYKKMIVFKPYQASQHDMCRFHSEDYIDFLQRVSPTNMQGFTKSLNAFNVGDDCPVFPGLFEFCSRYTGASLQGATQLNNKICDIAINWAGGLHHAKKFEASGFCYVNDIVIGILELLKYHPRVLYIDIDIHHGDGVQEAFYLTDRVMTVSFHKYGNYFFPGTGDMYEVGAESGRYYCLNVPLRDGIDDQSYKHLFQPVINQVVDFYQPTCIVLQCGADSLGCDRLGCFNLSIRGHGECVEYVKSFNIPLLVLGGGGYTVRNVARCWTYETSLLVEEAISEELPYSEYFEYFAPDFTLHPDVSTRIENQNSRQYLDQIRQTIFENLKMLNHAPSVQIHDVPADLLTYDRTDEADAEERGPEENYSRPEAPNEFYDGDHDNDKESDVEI
LANA-H2B inh: blocks KSHV LANA binding to histone H2A/H2B. Q9QR71. cell-free LANA-H2A/H2B peptide, fluorescence polarization. inhibition, % (no concentration beside the values). 320,000 tested, 0.6% active; in the data active means inhibition mostly above about 10%, no sharp cut-off; inactive means mostly below about 6.7%
IDE cell inh: inhibitors of human insulin-degrading enzyme in cells; inhibition, % at 5.59 µM; HEK cells, FAbetaB cleavage, fluorescence polarization; AID 434962; 320,000 tested, 0.41% active; P14735;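 active means percent inhibition above the average of all tested compounds plus 3 SD, set per screening campaign, cut at about 16% in these data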;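 further: IDE supplied by intact live HEK cells; FP after avidin binding of uncleaved biotin substrate so inhibition keeps polarization high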
IDE act: IDE (human) activation, cell-based | P14735 | HEK cells, FAbeta-B cleavage, fluorescence polarization; 0% vehicle, 100% cell-free pure enzyme wells | activation, % at 5.96 µM | 340,000 tested, 0.073% active;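 active means activation above the mean of all tested compounds plus 3 SD, set per screening campaign, cut at about 17% in these data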
SUMO Mot1 rescue: SUMOylation pathway inhibition by Mot1-301 growth rescue; S. cerevisiae Mot1-301 growth rescue, ATP luminescence, 38.5C; percent above DMSO median, 100 means doubled; AID 2716; 320,000 tested, 1% active; growth rescue, % at 18.8 µM;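 active means every valid replicate shows activation above 250% relative to neutral control wells; inactive means the rest, any valid replicate at or below 250%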
Yeast Mot1 SUMO: inhibits SUMO pathway, affecting Mot1-301 yeast growth; shares compounds with SUMO Mot1 rescue; S. cerevisiae Mot1-301 galactose growth, ATP luminescence, 24 h; -100 = growth of slx-deleted rescue strain; growth activity, percent, % at 42 µM; 2,300 tested, under 10 active; AID 493004;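 active means Signal drops as the depositor expects, and the fitted half-maximal dose is no more than ten times the top valid tested dose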;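 further: more negative values mean stronger growth rescue toward the control strain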
Hits are given with their value; – = inactive; ? = inconclusive; · = no result shown; + = active, no number.

SMILES | HDAC3 inh | LANA-H2B inh | IDE cell inh | IDE act | SUMO Mot1 rescue | Yeast Mot1 SUMO
NC(=O)C1=C[C@@H](c2ccc(Br)cc2)C[C@@H](OCCCCO)O1 | – | – | – | – | 554 | –
CCN(CC)CC(=O)Nc1ccc(C)cc1C(=O)c1ccccc1 | – | – | – | – | – | ·
O=c1cc(COc2ncnc3ccccc23)nc2sccn12 | – | – | – | – | 543 | –
COC(=O)c1sccc1NC(=S)N1CCCCC1 | – | – | – | – | + | –
CC12CCC(=O)N1C(C(=O)Nc1ccccc1F)CS2 (stereo not given) | – | – | – | – | 793 | –
Cc1[nH]n(-c2ccccc2)c(=O)c1C(C[N+](=O)[O-])c1ccc(Br)cc1 (stereo not given) | – | – | – | – | 524 | –
O=C(O)c1ccccc1SCCS(=O)(=O)c1ccc(Cl)cc1Cl | – | – | – | – | – | ·
CCCCC(O)(c1ccc(F)cc1)C(CN1CCOCC1)c1ccc(Cl)cc1 (stereo not given) | – | – | – | – | 537 | –
COc1ccccc1CC(=O)NCC(c1ccco1)N1CCCCC1 (stereo not given) | – | – | – | – | – | ·
Cc1cc(C(=O)Nc2cccc3c2O[C@H](CN(C)CC2CC2)[C@@H](C)CN([C@H](C)CO)C3=O)n(C)n1 | – | – | – | – | – | ·
Cc1onc(-c2ccccc2Cl)c1C(=O)N1CCc2ccccc2C1 | – | – | – | – | 680 | –
CC(=O)c1ccc(-c2ccc(C(=O)N(C)c3c(N)n(Cc4ccccc4)c(=O)[nH]c3=O)o2)cc1 | ? | – | – | – | – | ·
CCCCNC(=O)N1CCC(CCC(=O)N(C)Cc2ccccc2)CC1 | – | – | – | – | 375 | –
CN(C)c1ccc(CNC(=O)CCc2ccc(S(=O)(=O)N3CCCCCC3)cc2)cc1 | · | · | · | – | · | ·
O=C(COC(=O)c1ccc2ccccc2n1)Nc1ccccc1F | – | – | – | – | – | ·
O=C(CSc1cccc2cccnc12)Nc1cc(C(=O)O)cc(C(=O)O)c1 | – | – | – | – | 577 | –
Cc1cccc(C(=O)NCC(=O)N2CCC2)c1 | – | – | – | – | – | ·
COC(=O)c1ccccc1NC(NC(=O)c1ccco1)C(=O)c1ccccc1 (stereo not given) | – | – | – | – | 449 | –
CC/C(=N\NC(=O)c1nnn(-c2nonc2N)c1-c1cccs1)c1ccccc1 | – | – | – | – | 371 | –
Cc1cc(NS(=O)(=O)c2ccc(NC(=O)COc3ccc(Cl)c(C)c3)cc2)no1 | · | · | · | – | · | ·
COC(=O)C1CN(C(=O)C(C)Oc2ccc(F)cc2)c2ccccc2O1 (stereo not given) | – | – | – | – | 748 | –
Cc1ccc2c(c1)N(CC(=O)NCC1CCCO1)C(=O)C(C)O2 (stereo not given) | – | – | – | – | 522 | –
COC(=O)c1ccc(COc2cccnc2[N+](=O)[O-])cc1 | – | – | – | – | – | ·
O=C(CSc1nnc2ccccn12)NNC(=O)c1ccc(Cl)cc1 | – | – | – | – | 599 | –
C=CCOc1ccc(C2C(C(=O)c3cccs3)=C(O)C(=O)N2c2nnc(C)s2)cc1 (stereo not given) | – | – | – | – | – | ·
SMILES | HDAC3 inh | LANA-H2B inh | IDE cell inh | IDE act | SUMO Mot1 rescue | Yeast Mot1 SUMO
C=CCn1cc(C(C)=O)c(=O)[nH]c1=O | – | – | – | – | 610 | –
Cc1cccc(N=C2C(=O)Nc3c(Cl)cccc32)c1 | – | – | – | – | 562 | –
CCOc1ccc(-c2nc3n(c(=O)c2C#N)CCS3)cc1 | – | – | – | – | 439 | –
COc1ccc(C(=O)Nc2cc3c4c(c2)C(C)C(=O)N4CCC3)cc1 (stereo not given) | – | – | – | – | – | ·
COc1ccc(S(=O)(=O)N2CCCOC2CNC(=O)C(=O)NCCCN2CCOCC2)cc1C (stereo not given) | – | – | – | – | 415 | –
CC(C)C(NC(=O)c1ccc(Cl)cc1Cl)C(=O)N1CCC1 (stereo not given) | – | – | – | – | – | ·
CCCCc1nnc(NC(=O)Cc2ccc(S(=O)(=O)N3CCOCC3)s2)s1 | – | · | – | – | – | ·
CCOC(=O)c1c(CSC(=N)N)n(-c2ccc(Br)cc2)c2cc(Br)c(OC(C)=O)cc12 | · | · | · | – | · | ·
Cc1cccn2c(=O)c3cc(C(=O)NCCc4ccccc4)sc3nc12 | – | – | – | – | 798 | –
O=C1CC2(CCN(C(=O)c3cccc(Cl)c3)CC2)Oc2ccccc21 | – | – | – | – | – | ·
O=C(Nc1cccc(Cl)c1Cl)c1ccccc1OCC(=O)N1CCOCC1 | – | – | – | – | – | ·
Cc1ccc([N+](=O)[O-])cc1S(=O)(=O)NCC1COc2ccccc2O1 (stereo not given) | – | – | – | – | – | ·
CC1(OC(=O)CCc2ccccc2)C(=O)C=C2C=C(c3ccc(C#N)cc3)N(CC3CC3)C=C2C1=O (stereo not given) | – | – | – | – | 589 | –
COCc1nnc(NC(=O)CC(C)C)s1 | – | – | – | – | 644 | –
Cc1ccc(S(=O)(=O)N2CCCOC2CNC(=O)C(=O)NCCN2CCOCC2)cc1 (stereo not given) | – | – | – | – | – | ·
COc1ccc(CCNC(=O)c2cccs2)cc1 | – | – | – | – | – | ·
Cc1cc(C)cc(OCC(=O)NC2CCCc3ccccc32)c1 (stereo not given) | · | · | – | – | 461 | –
C/C=C\C=C/C(=O)Nc1cccc(C2=NOC3(C2)C[C@@H](C(N)=O)N(C(=O)c2ccccc2)C3)c1 (stereo not given in full) | – | – | – | · | 433 | –
CC1(C)Cc2c(c(-c3ccccc3Cl)[nH]c(=O)c2C#N)CO1 | – | – | – | – | – | ·
O=C(Cc1cccc(NC(=O)C2CCN(C(=O)C3CCCCC3)CC2)c1)Nc1cccc(C(=O)N2CCOCC2)c1 | · | · | · | – | · | ·
Cc1c(OC(C)C(=O)N2C[C@H]3C[C@@H](C2)c2cccc(=O)n2C3)ccc2c3c(c(=O)oc12)CCCC3 (stereo not given in full) | – | – | – | – | 684 | –
Cc1ccc(NC(=O)CN2C(=O)C3CCCCN3C(=O)c3ccccc32)cc1 (stereo not given) | – | – | – | – | · | ·
CC1NC(=O)NC1CCCCCC(=O)NCCc1ccccc1 (stereo not given) | – | – | – | – | – | ·
Cc1ccc(Sc2cnccc2C#N)cc1 | – | – | – | – | 618 | –
COc1ccc(C2CC(c3cccs3)=NN2C(=O)c2ccccc2)cc1OC (stereo not given) | – | – | – | – | 424 | –
O=C(c1ccco1)N1CCN(C(=O)C2Cc3ccccc3CN2S(=O)(=O)c2ccc(F)cc2)CC1 (stereo not given) | – | – | – | – | 901 | –
CCOc1ccccc1N=C1SCC(C)N1C(=O)C1CCN(c2ncnc3sc(C)c(C)c23)CC1 (stereo not given) | · | · | · | – | · | ·
NC(=O)CN1CCOCCN(CC(N)=O)CCOCC1 | – | – | – | · | 410 | –
CCOC(=O)N1CCN(C(=O)c2cc(COc3ccc(OC)cc3Cl)on2)CC1 | – | – | – | – | – | ·

Assay outcomes deposited in PubChem by several laboratories.
